Data from PubChem BioAssay AID463173 (ICCB-Longwood Screening Facility, Harvard Medical School, 2010).
Screen size: about 52,000 compounds; about 4,300 (8.3%) were called active. No stated cut-off is given here; in the data, active means survival mostly below about 52% (no sharp cut-off); inactive means mostly above about 56%. Many of the other results were omitted from the sample, so actives are more common in it than they were.

Each compound was assayed on DeltatarO mutant (assay: growth inhibition of S. aureus wild type versus tarO mutant, primary screen, teichoic acid synthesis inhibitors, RN4220, OD600 (AID 463173)). Conditions: OD600, 18 h, stronger effect = lower value, screened at 18.75 µg/mL (by protocol).
For `NC(CC(=O)OC1CCCCC1)C(=O)OC1CCCCC1` (centres undefined), the survival was 89% (inactive). `COc1ccc(CNC(=O)C(=O)Nc2cccc(C)c2C)cc1` was tested, and the survival was 61% (inactive). In the case of `Nc1nn(-c2ccccc2)nc1C(=O)OCc1ccc(Cl)cc1`, the survival is reported as 44% (active). `CCc1c(CN2CCN(c3cccc(C)c3C)CC2)csc1C` was tested, and the survival was 76% (inactive). For `O=C(c1cnc2cc(-c3ccccc3)nn2c1)c1cc([N+](=O)[O-])ccc1O`, the survival was 9% (active). For `CCOc1ccccc1Nc1ncnc2c1cnn2-c1ccc(C)cc1`, the survival was 87% (inactive). With `CCOc1cccc2cc(-c3cn4c(n3)sc3ccccc34)c(=O)oc12` the survival was 72% (inactive). For `CCn1c(=O)c(C(=O)Nc2ccc(C(C)=O)cc2)nc2ccccc21`, the survival was 81% (inactive). With `COc1ccccc1NC(=O)c1c(C)cc(C)nc1SCC(=O)Nc1ccc(C)cc1` the survival was 51% (inactive). With `COc1ccc(N2CCN(C(=O)c3noc4c3CCCCC4)CC2)cc1` the survival was 72% (inactive). With `CC1CCN(c2nc3nonc3nc2Nc2ccc(F)cc2)CC1` the survival was 78% (inactive). For `CCCN(C(=O)c1cn(C)c(=O)c2ccccc12)c1ccccc1C`, the survival was 79% (inactive). `Cc1ccccc1CNC(=O)c1ccc(Cn2c(SCc3ccccc3)nc3cccnc32)cc1` was tested, and the survival was 0% (active). In the case of `CCc1cccc(C)c1NC(=O)Cn1cnc2c1c(=O)n(C)c(=O)n2C`, the survival is reported as 74% (inactive). In the case of `Cn1c(CCNC(=O)c2ccco2)nc2cc(NC(=O)COc3ccc(Cl)cc3)ccc21`, the survival is reported as 58% (inactive). `CCOC(=O)c1ccc(NS(=O)(=O)c2ccc(Br)s2)cc1` was tested, and the survival was 38% (active). In the case of `O=C(CSc1ncc2c(n1)-c1ccccc1N(Cc1ccccc1)S2(=O)=O)Nc1ccccc1`, the survival is reported as -5% (active). For `Cc1ccc2[nH]cc(S(=O)(=O)c3ccc(C)c(C)c3)c(=O)c2c1`, the survival was 81% (inactive). `CCOc1ccc(CNS(=O)(=O)c2c(C(=O)N3CCC(C)CC3)c(C)n(C)c2C)cc1OC` was tested, and the survival was 81% (inactive). With `Cc1ccc(NC(=O)Cn2c(=O)c(C(F)(F)F)nc3ccccc32)cc1C` the survival was 60% (inactive). For `CCOc1ccccc1C(=O)Nc1ccc(S(=O)(=O)Nc2ncccn2)cc1`, the survival was 76% (inactive). In the case of `CCc1ccccc1NC(=O)c1cc2nc(-c3ccc(OC)c(OC)c3)cc(C(F)(F)F)n2n1`, the survival is reported as 52% (active). `Cc1ccc(CN2CCc3nc(N4CCN(c5ncccn5)CC4)ncc3C2)cc1` was tested, and the survival was 117% (inactive). `COc1ccc(NC(=O)c2ccco2)cc1NC(=O)COc1ccc(Cl)cc1C` was tested, and the survival was 57% (inactive). For `Cc1oc(-c2ccccc2F)nc1CSCC(=O)N1CCN(c2ccccc2)CC1`, the survival was 62% (inactive). With `COc1ccc(-c2noc(-c3ccc(N4CCCC4)c([N+](=O)[O-])c3)n2)cc1` the survival was 108% (inactive). In the case of `CCOc1ccc(NC2SC(=O)N(Cc3ccccc3)C2=O)cc1` (centres undefined), the survival is reported as 42% (active). With `Cn1c(SCCC(=O)O)nc2ccccc21` the survival was 83% (inactive). `COc1cc(OC)cc(C(=O)Nc2cc(NC(=O)c3ccco3)ccc2OC)c1` was tested, and the survival was 83% (inactive). In the case of `Cc1ccc(COc2ccc(-c3cc(C(F)(F)F)n4nc(C)cc4n3)cc2)cc1`, the survival is reported as 137% (inactive). For `O=C(NCc1cccc(Cl)c1)c1ccc(NC(=O)N2CCSc3ccccc32)cc1`, the survival was 57% (inactive). In the case of `Cc1ccc(C(=O)NC2(C(F)(F)F)C(=O)Nc3c2c(=O)[nH]c(=O)n3CCc2ccccc2)cc1` (centres undefined), the survival is reported as 74% (inactive). `CC(=O)NCCNC(=O)CCCc1nnc2n(CCC(C)C)c(=O)c3sccc3n12` was tested, and the survival was 90% (inactive). `Cc1cccc(NC(=O)c2ccc(-n3c(C)nnc3C)cc2)c1` was tested, and the survival was 88% (inactive). For `CCOC(=O)c1cc2c(=O)n3ccccc3nc2n(Cc2ccco2)c1=NC(=O)c1ccc(OC)cc1`, the survival was 34% (active). With `CCOC(=O)c1c(C)[nH]c(C)c1S(=O)(=O)N(C)CC(=O)Nc1ccc(C)cc1Br` the survival was 72% (inactive). For `CCCc1nn2c(=O)cc(COC(=O)c3cccc(NC(=O)COc4ccc(F)cc4)c3)nc2s1`, the survival was 99% (inactive). With `Cc1cccc(Cn2c(CN3CCCC(C)C3)nc3c2c(=O)n(C)c(=O)n3C)c1` (centres undefined) the survival was 73% (inactive). In the case of `CCOC(=O)c1c(C)n(-c2ccccc2)c2ccc(OC(=O)c3ccccc3NC(=O)C(C)C)cc12`, the survival is reported as 47% (active). With `CCOc1ccc2nc(N3CCCC(C(=O)Nc4ccccc4CC)C3)sc2c1` (centres undefined) the survival was 95% (inactive). With `Cc1ccc(N(C)C(=O)Cn2ncc3c([nH]c4ccccc43)c2=O)cc1C` the survival was 37% (active). In the case of `COC(=O)C(C)n1cnc2sc3c(c2c1=O)CCCC3` (centres undefined), the survival is reported as 92% (inactive). For `COc1cc(OC)cc(C(=O)Nc2cc(-c3nc4cc(Cl)ccc4o3)ccc2Cl)c1`, the survival was 71% (inactive). In the case of `COC(=O)CC1Oc2ccc(Cl)cc2-n2cc(-c3ccccc3)nc21` (centres undefined), the survival is reported as 63% (inactive). With `Cc1ccc(S(=O)(=O)c2nnn3c2nc(NCc2ccc4c(c2)OCO4)c2sccc23)cc1` the survival was 113% (inactive). With `COc1ccc(-c2onc(C)c2C)cc1S(=O)(=O)NCCc1ccccc1` the survival was 90% (inactive). For `CCc1ccc(Sc2cc(C(=O)O)c3ccccc3n2)cc1`, the survival was 78% (inactive). For `Cc1ccc(S(=O)(=O)N(CC(O)Cn2c3ccccc3c3ccccc32)c2cccc(C(N)=O)c2)cc1` (centres undefined), the survival was 38% (active). `Cn1cc(S(=O)(=O)c2ccccc2)c(=O)c2cc(F)c(N3CCCC3)cc21` was tested, and the survival was 123% (inactive). With `CC(C)c1ccc2oc(-c3ccc(Cl)c(NC(=O)c4cccs4)c3)nc2c1` the survival was 5% (active). For `COc1ccc(NC(=O)N2CCc3c(sc4c3CCCC4)C2c2ccc(F)cc2)cc1` (centres undefined), the survival was 101% (inactive). With `Cc1ccc(-n2nc3c(=O)n(CCCC(=O)NC(C)c4ccccc4)nc(C)c3c2C)cc1` (centres undefined) the survival was 67% (inactive). In the case of `Cc1ccc(-c2nnc(SCc3ccccc3C#N)o2)cc1`, the survival is reported as 69% (inactive). With `CCC(C(=O)Nc1cccc(Cl)c1C)n1nc(C)c2sc3ccccc3c2c1=O` (centres undefined) the survival was 72% (inactive). For `Cc1ccc(/C=C/C(=O)N2CCC(c3nc4ccccc4o3)CC2)cc1`, the survival was 87% (inactive). `CC(=O)c1ccc(NC(=O)CSc2nnc3ccc(-c4ccc(Cl)cc4)nn23)cc1` was tested, and the survival was 83% (inactive). In the case of `CCOC(=O)c1c(-c2ccccc2)oc2ccc(NS(=O)(=O)c3ccc(C)cc3C)cc12`, the survival is reported as 47% (inactive). With `Cc1ccc(N2CCN(C(=O)c3cn(C)c4ccc(S(=O)(=O)N(C)C5CCCCC5)cc4c3=O)CC2C)cc1` (centres undefined) the survival was 91% (inactive). For `Cc1oc(-c2cccc(Cl)c2)nc1Cn1c(SCc2ccc(F)cc2)nc2cccnc21`, the survival was 85% (inactive). For `COC(=O)c1ccccc1NC(=O)c1cc2ccccn2n1`, the survival was 73% (inactive). For `COc1cc2ccccc2cc1C(=O)Nc1cccc(-c2nc3cc(C)c(C)cc3o2)c1`, the survival was 41% (active). For `CC(=O)Nc1ccc(C(=O)CSc2nnc3scc(-c4ccccc4)n23)cc1`, the survival was 89% (inactive). `CC(=O)c1ccc(NC(=O)Cn2cnc3nc4c(cc3c2=O)CC(C)CC4)cc1` (centres undefined) was tested, and the survival was 60% (inactive). `Cc1ccc(NC(=O)C(=O)NCC2(c3ccccc3)CCCC2)cc1Cl` was tested, and the survival was 97% (inactive). With `CCCNC(=O)c1cc(-c2ccccc2)on1` the survival was 95% (inactive). With `Cc1ccccc1-c1noc(CSc2nc(-c3ccc(F)cc3)cc(=O)[nH]2)n1` the survival was 37% (active). `O=C(C1CC2c3ccccc3C1c1ccccc12)N1CCOCC1` (centres undefined) was tested, and the survival was 86% (inactive). In the case of `CC(C)(C)c1ccc(C(=O)N2CCC(c3noc(-c4ccc(S(=O)(=O)N5CCCC5)cc4)n3)CC2)cc1`, the survival is reported as 89% (inactive). With `COc1cccc(CNC(=O)Cn2c(=O)n3nc(-c4cccc(F)c4)nc3c3ccccc32)c1` the survival was 77% (inactive). For `COC(=O)c1ccc(NC(=O)Cc2coc3cc(C)ccc23)cc1`, the survival was 91% (inactive). `Cc1nnc(SCc2ccccc2)n1N` was tested, and the survival was 61% (active). With `CC(=O)c1ccc(NC(=O)c2nc(-c3ccccc3)n(-c3ccc(C)cc3)n2)cc1` the survival was 60% (inactive). For `CCc1ccc(NC(=O)CSC2=Nc3ccccc3C3=NC(CCC(=O)NCc4ccccc4OC)C(=O)N23)cc1` (centres undefined), the survival was 55% (inactive). With `CC(Oc1ccccc1F)C(=O)Nc1ccc(-c2nc3ccccc3s2)cc1` (centres undefined) the survival was 107% (inactive). In the case of `O=C(NCc1ccco1)c1ccc2c(c1)N(Cc1cccc(Cl)c1)C(=O)c1ccccc1S2=O` (centres undefined), the survival is reported as 63% (inactive). For `O=C(CSCc1cc(=O)c2cc(F)ccc2[nH]1)Nc1ccccc1Cl`, the survival was 94% (inactive). In the case of `COc1ccc(CSc2nc3ccncc3n2CC(=O)Nc2cc(C)cc(C)c2)cc1`, the survival is reported as 60% (active). With `C=C(C)Cn1c(SCC(=O)c2ccc(OC)cc2)nc2sc3c(c2c1=O)CCCC3` the survival was 75% (inactive). In the case of `c1csc(-c2nc3ccccn3c2Nc2ccc3c(c2)OCCO3)c1`, the survival is reported as 89% (inactive). `CC(Nc1ccc(-c2nc(-c3ccccn3)no2)cc1[N+](=O)[O-])c1ccccc1` (centres undefined) was tested, and the survival was 19% (active). For `O=C(Nc1ccc(C(=O)N2CCN(c3ccc(Cl)cc3)CC2)cc1)c1nsc2ccccc12`, the survival was 72% (inactive). For `COc1cccc(CNc2nc3c(-c4cccc(C)c4)nnn3c3ccccc23)c1`, the survival was 96% (inactive). In the case of `COc1ccccc1NC(=O)c1c(-c2ccc(C)cc2)nnc2ccccc12`, the survival is reported as 105% (inactive). For `CCOc1ccc(-c2cc(C(=O)NCCc3ccc(C)cc3)c3ccccc3n2)cc1`, the survival was 52% (active). `N/C(=N/OC(=O)c1ccccc1)c1ccccn1` was tested, and the survival was 87% (inactive). In the case of `COc1ccc(N=Nc2c(N)n[nH]c2N)cc1`, the survival is reported as 1% (active). In the case of `COc1ccccc1NC(=O)c1sc2nc3c(cc2c1N)CN(Cc1ccccc1)CC3`, the survival is reported as 101% (inactive). With `Cc1cc(Nc2ccccc2C)n2nc(Cc3ccc(Cl)cc3)nc2n1` the survival was 64% (inactive). For `CCOc1ccc(NC(=O)c2c(NC(=O)c3cccs3)sc3c2CCC(C(C)(C)C)C3)cc1` (centres undefined), the survival was 67% (inactive).
